The results in this text go back to PubChem BioAssay AID1446 (The Scripps Research Institute Molecular Screening Center, 2008).

Each structure is given as a SMILES string. The whole screen tested about 220,000 compounds, of which about 2,400 (1.1%) were called active. Only a selection was taken, and actives are over-represented in it overall. Unmarked numbers belong to inactive results.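 How the source made its calls: active means inhibition above the campaign mean plus 3 SD over all tested compounds (cut at about 24% in these data); inactive means the rest.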

The nature of the assay: reduced viability of JAK2V617F-dependent Ba/F3 cells, primary screen, JAK2V617F inhibitor project, cell-based, Ba/F3 EpoR-JAK2V617F, luminescence (AID 1446).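 Further: cytokine-independent growth of Ba/F3 cells driven by EpoR plus mutant JAK2; 0% = DMSO-treated cells and 100% = JAK inhibitor I control.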 As to conditions: ATP luminescence, at 5.6 µM, active compounds read high.
One may read the inhibition as the change of the read-out against control, counted positive when it falls. In the case of `Cc1ccc(-c2cc(C(F)(F)F)n3ncc(C(=O)N4CCCCC4c4cccnc4)c3n2)cc1` (stereo unspecified), the inhibition was -1.34%.

With `Cc1ccc(O)c(CCc2ccccc2)n1`, the inhibition was -4.38%.

Take `CCOC(=O)C1CCN(c2ncnc3c2oc2ccc(Br)cc23)CC1`: the inhibition is 0.71%.

Take `Cn1cnc(C(F)(F)F)c1-c1ccc([N+](=O)[O-])cc1`: the inhibition is -0.95%.

For the molecule `Cc1ccc(NC(=O)Nc2ccccc2)c(Br)c1`, the inhibition was 1.27%.

Take `Cc1cc2c(cc1C)[n+](C)cn2CC(O)COCC1CC=CCC1` (stereo unspecified): the inhibition was 44.4% (active).

For `CN(C)c1ccc(Nc2c3c4c(cccc4n(C)c2=O)C(=O)c2ccccc2-3)cc1`, the inhibition was 2.4%.

With `O=C(NNc1ccccn1)c1ccc(Cl)nc1`, the inhibition was -0.88%.

As for `CC(=O)Nc1nc2ccccc2n1Cc1ccc(C)cc1`, the inhibition was -2.63%.

As for `Cc1ccc(OCC(=O)Nc2ccc(S(=O)(=O)Nc3ccccn3)cc2)cc1`, the inhibition was -2.67%.

Consider `Cc1ccc(NC(=O)CC2S/C(=N/N=C3\CCCc4ccccc43)NC2=O)cc1` (stereo unspecified), for which the inhibition was -2.25%.

As to `C/C(CC(=O)NC(C)(C)C)=N\NC(=O)c1ccco1`, the inhibition is -1.54%.

With `CC(=O)N1CCN(S(=O)(=O)c2ccc(C)c([N+](=O)[O-])c2)C1C(C)C` (stereo unspecified), the inhibition is -3.14%.

For `CC(C)NC(=S)N1CCN(C(c2ccccc2)c2ccccc2)CC1`, the inhibition was 1.76%.

For the molecule `CCN1/C(=C/C(=S)Nc2ccccc2)Sc2ccccc21`, the inhibition is -4.02%.

On to `Cc1ccc(O)c(CNc2nc3ccccc3n2C)c1`, for which the inhibition was 1.4%.

Take `CSc1ccc(CN2C(=O)NC3(CCCCCC3)C2=O)cc1`: the inhibition is -4.13%.

As for `c1ccc2c(c1)CSc1sccc1C2=C1CCNCC1`, the inhibition is 45.9% (active).

In the case of `O=c1[nH]c(CSc2ccccc2)nc2c1oc1ccccc12`, the inhibition is -0.61%.

Regarding `COc1cc2c(cc1OC)CN(C(=O)c1cc(=O)c3ccccc3o1)CC2`, the inhibition is 15.9%.

For the molecule `CC1CCN(S(=O)(=O)c2ccc(S(=O)(=O)NCc3cccnc3)cc2)CC1`, the inhibition was 0.32%.

As for `COc1ccc(NC(=O)Nc2ccc3nc(C)c(C)nc3c2)cc1`, the inhibition was -2.47%.

For the molecule `Cc1n[nH]c(=O)n1-c1ccc(C(C)C)cc1`, the inhibition is 0.05%.

For the molecule `COc1ccc(OC)c(Nc2nc(-c3ccc(O)c(O)c3)cs2)c1`, the inhibition is 35.7% (active).

Consider `Cn1cc(C(=O)NCc2ccccc2F)cn1`, for which the inhibition was -6.67%.

With `Cc1onc(C(=O)NN)c1-c1csc(COc2ccccc2)n1`, the inhibition is 3.97%.

For `O=C(CC(c1ccccc1)c1cc(Cl)ccc1O)NCCN1CCOCC1` (stereo unspecified), the inhibition was -3.6%.

In the case of `CCOC(=O)C1=C(c2ccc(OC)cc2)C(=O)c2ccccc2C1=O`, the inhibition was 46.9% (active).

Turning to `CC(=O)c1ccc(Oc2cc(C)nc(-n3nc(C)cc3C)n2)cc1`, the inhibition was 64.7% (active).

Regarding `CC(=O)NC(=S)Nc1ccc(NC(=S)NC(=O)c2ccc([N+](=O)[O-])cc2)cc1`, the inhibition was -4.8%.

In the case of `CC(=O)N1CCN(S(=O)(=O)c2c(F)cc(F)c(Cl)c2F)CC1`, the inhibition is -1.72%.

With `CCOC(=O)c1ccc(NC(=O)Cn2nnc(-c3ccc(C)cc3)n2)cc1`, the inhibition was -1.34%.

In the case of `CCC(=O)Nc1nc2ccccc2n1Cc1ccccc1C`, the inhibition is -0.24%.

As for `CC(C)CN1CCNC(=O)C1CC(=O)N(C)CC1CCOCC1` (stereo unspecified), the inhibition is -1.14%.

As for `COc1ccc(CN(C)Cc2nc3cc(OC)c(OC)cc3c(=O)[nH]2)c(OC)c1`, the inhibition is 1.74%.

As for `CCn1c(/C=C/c2ccc([N+](=O)[O-])o2)nc2ccccc2c1=O`, the inhibition was 40.5% (active).

Consider `CN1/C(=C\C(=O)c2cccnc2Cl)C(C)(C)c2ccccc21`, for which the inhibition was 2.48%.

In the case of `O=C(CN1CCCCC1)Nc1ccccc1Cl`, the inhibition is 1.81%.

As for `O=C(N/N=C\c1cc(Br)c(Br)o1)C1COc2ccccc2O1` (stereo unspecified), the inhibition is -4.95%.

For the molecule `Cc1ccc(N(C(=O)Cc2cccs2)C2C=CS(=O)(=O)C2)cc1Cl` (stereo unspecified), the inhibition was 3.93%.

`CCOC(=O)c1cc(-c2nnc(-c3cc(OC)c(OC)c(OC)c3)o2)c(C)nc1C`: the inhibition is 0.18%.

As to `COc1cccc(-n2c(=O)c3c(C)c(C(=O)N(C)C)sc3n(CC(=O)NCCc3ccc(OC)c(OC)c3)c2=O)c1`, the inhibition was 3.31%.

Take `COC(=O)C(C)Sc1nc2c(c(=O)n(C)c(=O)n2C)n1Cc1cccc(C)c1` (stereo unspecified): the inhibition was -3.92%.

Take `CCCNc1c(N)c(=O)c1=O`: the inhibition is 1.36%.

In the case of `CCn1c(CSCc2c(Cl)cccc2Cl)n[nH]c1=S`, the inhibition was -2.13%.

Turning to `c1ccc(Cc2cc[n+](Cc3ccccc3)cc2)cc1`, the inhibition was 52.6% (active).

Regarding `CCOc1ccc(C2c3[nH]c4ccccc4c3CCN2Cc2cccn2-c2ncccn2)cc1` (stereo unspecified), the inhibition was -1.83%.

As for `CC(C)(C)OC(=O)NCCCCCC(=O)N/N=C/c1coc2ccccc2c1=O`, the inhibition is 0.8%.

As to `CCOC(=O)C1=C(N)N2C(=O)C(C)SC2=C(C(=O)OCC)C1c1cc(OC)c(OC)c(OC)c1` (stereo unspecified), the inhibition is 80.7% (active).

For the molecule `O=C(CSc1nnc(SCc2ccc(F)cc2)s1)Nc1ccc(C(=O)O)cc1`, the inhibition was -3.83%.

On to `Cc1cccc(NC(=O)c2ccc([N+](=O)[O-])o2)c1`, for which the inhibition was 38.7% (active).

Regarding `CCOC(=O)c1ccccc1NS(=O)(=O)c1ccc(OC)cc1`, the inhibition was -0.82%.

With `COc1ccc(C(=O)NNC(=S)NC(=O)c2ccccc2[N+](=O)[O-])cc1`, the inhibition is 0.22%.

For the molecule `Cn1c(-c2ccc(F)cc2)cnc1SCC(=O)NNC(=O)Cc1ccccc1`, the inhibition was 0.3%.

Consider `C=CC[n+]1c(-c2ccc(C)cc2)csc1NNC(=O)Nc1ccccc1`, for which the inhibition was 37.6% (active).

`OCC1(Cc2ccccc2C(F)(F)F)CCN(Cc2ccncc2)CC1`: the inhibition was 3.31%.

Turning to `CC1(C)OC(=O)C(=CSc2ccc(C(C)(C)C)cc2)C(=O)O1`, the inhibition was -1.81%.

With `O=C(Nc1ccccc1Cl)c1ccc2nsnc2c1`, the inhibition was 0.05%.

On to `Cc1ccc(N2C(=O)CN=C2Nc2nc(C)cc(C)n2)cc1`, for which the inhibition was -0.62%.

For `Cc1c(/C=N\NC(=O)c2cc3ccccc3o2)c2ccccc2n1C`, the inhibition was 34.8% (active).

Consider `COc1ccc([N+](=O)[O-])cc1NC(=O)COC(=O)/C=C/c1ccco1`, for which the inhibition was -0.59%.

In the case of `C#CCOCCOCCOCCNc1nc(N2CCN(C(=O)[C@H](C(C)C)n3cc(CCO)nn3)CC2)nc(N2CCN(C(=O)[C@H]([C@@H](C)CC)n3cc(CCCN=C(N)N)nn3)CC2)n1`, the inhibition is 1.82%.

`CON(C)S(=O)(=O)c1ccc2c(c1)NC(=O)C1CCCN21` (stereo unspecified): the inhibition is 1.23%.

As for `COc1ccc(S(=O)(=O)N(CC(=O)N/N=C/c2ccccc2C(=O)O)c2ccccc2OC)cc1`, the inhibition is -2.32%.

Regarding `O=C(O)CCC(=O)Nc1nc2ccc([N+](=O)[O-])cc2s1`, the inhibition was 3.19%.

With `Cc1cccc(-[n+]2c(-c3cccc(Br)c3)[nH]c3nc4ccccc4nc32)c1`, the inhibition is -1.46%.

With `CSc1sc(C(=O)NC(=O)NCc2cccnc2)c(C)c1-c1ccon1`, the inhibition is -1.98%.

Take `COc1ccc(-c2csc(Nc3ccccn3)n2)cc1`: the inhibition is -3.7%.

In the case of `COc1ccc(-c2csc(NC3OC(=O)c4ccccc43)n2)cc1` (stereo unspecified), the inhibition is 11.9%.

`COc1ccc(C(=O)C[n+]2ccc(N)c(C)c2C)cc1`: the inhibition was 97.4% (active).

As to `COc1ccc(-c2cc(C(=O)NCc3ccco3)no2)cc1OC`, the inhibition was -1.88%.

With `COc1cc(OC)cc(C(=O)N[C@H](C(=O)OCC(=O)NC(C)c2ccccc2)C(C)C)c1` (stereo partly specified), the inhibition was -0.99%.

Take `COc1ccc(-n2nnnc2-c2nc3ccccc3s2)cc1`: the inhibition is -2.25%.

In the case of `COC(=O)c1ccc(Cc2ccccc2)o1`, the inhibition was -0.12%.

As to `CC(=O)c1sc(NC(=O)c2cccc3ccccc23)nc1C`, the inhibition was -0.63%.

On to `COc1ccc(C2=NOC(C(=O)NCc3ccco3)C2)cc1OC` (stereo unspecified), for which the inhibition was 56.5% (active).

`Cc1nnc(N/N=C/c2ccccn2)[nH]c1=O`: the inhibition was -4.34%.

As for `Cn1c(SCC(=O)N/N=C/c2ccc(O)c(O)c2)nc2ccccc21`, the inhibition was 0.9%.

`Cc1cc(C)nc(NS(=O)(=O)c2ccc(N/C=C\C(=O)c3cccs3)cc2)n1`: the inhibition is 2.57%.

Regarding `COc1ccc(OCCC(=O)c2ccc(OC)cc2)cc1`, the inhibition was -0.79%.

On to `COc1ccc(NC(=O)/C(Cl)=C(/Cl)S(=O)Cc2ccc(C)cc2)cn1` (stereo unspecified), for which the inhibition is 100% (active).

On to `COc1ccc(C(=O)C[n+]2ccc(C)cc2)cc1`, for which the inhibition is -3%.

With `COc1ccc(-c2cc(C(F)(F)F)nc(S(C)(=O)=O)n2)cc1OC`, the inhibition was 37.9% (active).

Consider `COc1ccccc1Nc1nc(N)nc(CSC(=S)N2CCOCC2)n1`, for which the inhibition is 0.7%.

`Cc1nn(-c2ccccc2)c(C)c1NC(=O)CCl`: the inhibition was 3.19%.

Turning to `O=C1N/C(=C/c2cccn2-c2ccccc2)C(=O)N1c1cccc(Cl)c1`, the inhibition is 51.8% (active).

Take `CN(C)CCCNC(=O)/C=C/c1ccc(OCc2c(F)cccc2Cl)cc1`: the inhibition is 0.9%.

Turning to `OCCN1CCN(C(=S)c2ccc(-c3ccccc3)cc2)CC1`, the inhibition is -5.03%.

For `CN(Cc1ccccc1)C(=O)CCc1ccccc1`, the inhibition is -4.97%.

In the case of `CCCCCCCCn1c2c(c(=N)c3c1CCC3)CCCC2`, the inhibition is 101% (active).

Regarding `CSc1nc(N(C)NC(=O)c2cccc(C)c2)c2ccccc2n1`, the inhibition was 93.6% (active).

On to `COc1cc2c(cc1/C=C1/NC(=O)N(c3ccccc3)C1=O)OCO2`, for which the inhibition was 0.39%.

For `Cc1ccc(CNC(=O)CCNC(=O)Cn2ccc3ccccc3c2=O)cc1`, the inhibition was 0.07%.

As for `CC(=O)c1nnn(-c2ccc(Cl)cc2C#N)c1C`, the inhibition is 0.95%.

Turning to `C/C(=N\NC(=O)COc1c(C)cccc1C)c1cccs1`, the inhibition is 1.35%.

For `CCN(CCNC(=O)C1=C(C)C(=O)OC12CCC(C)CC2)c1ccccc1` (stereo unspecified), the inhibition is -2%.
